Source: PubChem
Rows were chosen to be rich in hits. Some 10% of all compounds tested hit in one or more screens of this group.
JMJD2A Tudor inh: inhibitors of human JMJD2A Tudor domain. Potency, µM (highest dose often 114 µM), most hits filed as inhibitors. O75164. hit rate 4.4% among 390,000. AlphaScreen JMJD2A-Tudor / H3K4me3 peptide binding; also: nearly all actives have a fitted effect of over 50% in size
BAZ2B inh: inhibitors of human BAZ2B bromodomain; AlphaScreen BAZ2B-H3K14Ac peptide displacement; hit rate 4.4% among 360,000; Potency, µM (titrated, usually from 114 µM), hits mostly inhibitors; Q9UIF8; also: nearly all actives have a fitted effect of over 60% in size
Target sequence (Q9UIF8 whole entry, looked up): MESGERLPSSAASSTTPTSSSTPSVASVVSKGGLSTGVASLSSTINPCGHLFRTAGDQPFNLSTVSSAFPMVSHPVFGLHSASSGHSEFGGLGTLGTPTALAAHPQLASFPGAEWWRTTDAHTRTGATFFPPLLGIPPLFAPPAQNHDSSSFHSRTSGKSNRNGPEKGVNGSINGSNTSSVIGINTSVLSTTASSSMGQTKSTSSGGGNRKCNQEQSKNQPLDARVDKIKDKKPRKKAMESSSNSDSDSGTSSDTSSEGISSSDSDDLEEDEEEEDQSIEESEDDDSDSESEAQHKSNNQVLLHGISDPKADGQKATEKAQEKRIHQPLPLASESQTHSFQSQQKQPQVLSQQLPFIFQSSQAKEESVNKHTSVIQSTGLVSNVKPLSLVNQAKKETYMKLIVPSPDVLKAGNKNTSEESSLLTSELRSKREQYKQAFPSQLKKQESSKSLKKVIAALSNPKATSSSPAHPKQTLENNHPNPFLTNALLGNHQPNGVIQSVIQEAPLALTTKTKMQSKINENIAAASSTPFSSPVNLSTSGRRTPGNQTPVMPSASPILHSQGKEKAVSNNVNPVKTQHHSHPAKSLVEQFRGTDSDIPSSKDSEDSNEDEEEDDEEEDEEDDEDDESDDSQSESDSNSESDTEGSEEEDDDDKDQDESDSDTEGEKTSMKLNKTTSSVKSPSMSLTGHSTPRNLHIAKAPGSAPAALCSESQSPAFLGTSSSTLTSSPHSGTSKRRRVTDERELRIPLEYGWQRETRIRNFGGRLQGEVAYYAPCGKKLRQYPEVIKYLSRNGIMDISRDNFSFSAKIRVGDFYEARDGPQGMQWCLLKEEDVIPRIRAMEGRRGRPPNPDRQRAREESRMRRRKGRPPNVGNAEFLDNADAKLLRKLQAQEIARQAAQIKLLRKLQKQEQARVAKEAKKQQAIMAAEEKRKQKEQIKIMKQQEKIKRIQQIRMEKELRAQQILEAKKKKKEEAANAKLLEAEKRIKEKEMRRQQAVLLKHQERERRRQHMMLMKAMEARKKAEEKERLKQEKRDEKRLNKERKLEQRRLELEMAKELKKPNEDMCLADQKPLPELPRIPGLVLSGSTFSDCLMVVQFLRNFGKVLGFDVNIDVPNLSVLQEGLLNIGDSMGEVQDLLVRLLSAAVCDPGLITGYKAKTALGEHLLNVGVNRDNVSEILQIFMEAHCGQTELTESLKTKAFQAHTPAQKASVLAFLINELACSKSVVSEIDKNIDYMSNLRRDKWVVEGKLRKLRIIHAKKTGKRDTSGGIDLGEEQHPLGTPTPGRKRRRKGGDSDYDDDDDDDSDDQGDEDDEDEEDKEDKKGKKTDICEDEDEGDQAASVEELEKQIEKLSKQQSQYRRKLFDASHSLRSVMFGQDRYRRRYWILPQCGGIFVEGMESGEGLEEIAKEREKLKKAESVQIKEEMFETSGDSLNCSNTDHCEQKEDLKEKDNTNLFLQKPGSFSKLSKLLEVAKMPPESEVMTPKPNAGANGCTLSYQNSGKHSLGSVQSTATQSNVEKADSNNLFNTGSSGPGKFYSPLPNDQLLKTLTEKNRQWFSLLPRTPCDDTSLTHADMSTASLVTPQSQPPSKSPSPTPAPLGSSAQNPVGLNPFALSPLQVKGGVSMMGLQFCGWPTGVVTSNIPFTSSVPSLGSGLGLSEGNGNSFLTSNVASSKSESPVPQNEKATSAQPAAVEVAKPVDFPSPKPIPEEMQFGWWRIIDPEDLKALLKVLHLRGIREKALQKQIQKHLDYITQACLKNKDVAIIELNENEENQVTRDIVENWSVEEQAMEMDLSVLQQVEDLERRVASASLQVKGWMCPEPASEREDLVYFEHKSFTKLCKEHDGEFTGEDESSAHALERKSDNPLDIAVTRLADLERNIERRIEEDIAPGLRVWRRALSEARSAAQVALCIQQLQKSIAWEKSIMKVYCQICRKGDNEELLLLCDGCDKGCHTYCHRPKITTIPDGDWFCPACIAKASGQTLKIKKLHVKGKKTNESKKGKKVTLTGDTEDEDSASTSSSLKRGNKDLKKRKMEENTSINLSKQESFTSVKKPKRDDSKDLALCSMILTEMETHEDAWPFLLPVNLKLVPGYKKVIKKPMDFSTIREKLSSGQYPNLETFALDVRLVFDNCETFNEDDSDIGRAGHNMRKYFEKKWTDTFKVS
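Protein-peptide AlphaScreen: BAZ2B 50 nM, b-H3K14Ac 50 nM, 1x PBS pH 7.4 + 0.01% Tween-20. Preincubation 30 min RT; cpd 30 min RT (top 110 uM); beads 20 min RT, light-protected.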
GLS inh: glutaminase GLS (human) inhibition | GLS enzymatic activity, qHTS titration | Potency, µM (series often up to 45.5 µM), most hits filed as inhibitors | hit rate 0.21% among 410,000 | AID 624170
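Two-point fluorescence kinetic (t0, 30 min RT) for hKGA; glutamate detected via glutamate oxidase–HRP–Amplex Red. Substrate: 1 mM L-glutamine solution; buffer 45 mM KH2PO4, pH 8.2.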
HP1b chromo inh: blocks HP1-beta chromodomain binding to methylated histone tails. Potency, µM (doses to about 114 µM), usual class: inhibitors. hit rate 0.56% among 390,000. AlphaScreen HP1-beta / biotin-H3K9me3 peptide binding. P83916; also: nearly all actives have a fitted effect of over 70% in size
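HP1-beta protein (50 nM final) preincubated 30 min at room temperature with biotinylated H3(1-18)K9me3 peptide (50 nM) in PBS pH 7.4, 0.01% Tween-20, then compound added for 30 min. AlphaScreen streptavidin donor/nickel chelate acceptor beads (10 ug/mL final), 30 min dark, luminescence read.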
G9a block: inhibitors of human histone lysine methyltransferase G9a. AID 504332. G9a H3K9 monomethylation, AlphaScreen, 2 h. Potency, µM (highest dose often 102 µM), hits mostly inhibitors. Q96KQ7. hit rate 8.8% among 350,000; also: nearly all actives have a fitted effect of over 75% in size
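Readings reflect AlphaScreen signal from monomethyl-H3K9 antibody detection. HMT at 20 nM; substrate b-H3K9 500 nM; cofactor SAM 20 uM; 2 h RT reaction; compounds tested as titrations in qHTS with 15 min preincubation.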
L3MBTL1 block: blocks human L3MBTL1 | Q9Y468 | AlphaScreen L3MBTL1–H3K9me1 peptide binding | Potency, µM (series often up to 57.1 µM), most hits filed as inhibitors | hit rate 0.66% among 230,000; also: nearly all actives have a fitted effect of over 60% in size
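First, the protein-peptide complex forms for 30 min at room temperature (L3MBTL1 50 nM, biotinylated H3K9me1 peptide 75 nM). Next, compounds are pin-transferred and incubated 30 min. Finally, AlphaScreen beads are added and read after 30 min.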
A number is an active result; - = inactive; ? = inconclusive; . = no result shown; ! = repeats disagree; [ ] = another dose, or the depositor's remark. Calls follow the shape of the dose curve; as a rule, active = well fitted curve in the direction sought with a large enough effect; inconclusive = small, poorly fitted or top-dose-only effect, or another doubt; inactive = no such curve, though single readings can be large; an effect the other way counts as inactive or inconclusive.

SMILES	JMJD2A Tudor inh	BAZ2B inh	GLS inh	HP1b chromo inh	G9a block	L3MBTL1 block
Oc1cccc(-c2nc(-c3cccs3)c(-c3cccs3)[nH]2)c1	?	40µM	-	-	?	.
Cc1cc2c(s1)c1cnn(Cc3ccccc3C)c(=O)c1n2C	-	.	.	.	.	.
C#CCSc1nc(-c2cccs2)ccc1C#N	-	-	-	-	-[12.7 µM]	-
CCCSc1n[nH]c(NC(C)=O)n1	-	-	-	-	?	-
O=C(Cn1nnc(-c2cccs2)n1)NCc1ccco1	-	-	-	-	-	-
Cc1ccc(NS(=O)(=O)c2cccc3nsnc23)cc1[N+](=O)[O-]	-	-	-	-	40µM	.
COc1ccc2[nH]c(=O)c(CN(C(=O)c3cccc(Cl)c3)c3cccc(C)c3)cc2c1	-	-	-	-	-	.
Nc1ccc(OCc2ccccc2)cc1[N+](=O)[O-]	39.8µM	.	-	?	.	.
Nc1ccc(O)cc1C(=O)OCC(=O)c1ccc(C2CCCCC2)cc1	?	40µM	-	?	45µM	-
CCCCCC[n+]1c(-c2ccc(Cl)cc2Cl)csc1Nc1ccccc1	?	?	-	-	?	-
CCn1cc(C(=O)NCCCN(C)c2ccccc2)c(=O)c2cc(S(=O)(=O)N(C)C)ccc21	?	?	-	-	?	-
Cn1c(=O)c2[nH]c(=S)n(Cc3ccccc3)c2n(C)c1=O	?	.	-	?	.	.
CN(C)S(=O)(=O)c1cccc(N=c2scc(-c3ccc4c(c3)NC(=O)CO4)n2CC2CCCO2)c1 (stereo unspecified)	?	50.1µM	-	?	-[12.7 µM]	.
COC(=O)CSc1nc2sc3c(c2c(=O)n1Cc1ccccc1)CCC(C(C)(C)C)C3 (stereo unspecified)	-	-	-	-	-	.
COC(=O)c1[nH]c2cccc(OC)c2c1NC(=O)CCN1CC(C)CC(C)C1 (stereo unspecified)	-	-	-	-	50.1µM	-
CC1=C(C#N)c2nc(N)c(C#N)c(C)c2/C1=C\c1ccc(OCC(=O)O)c(Cl)c1	20µM	50µM	-	?	22µM	?
CN(C)c1ccc(CNC(=O)CCCn2ccc3cc(S(=O)(=O)N4CCCC4)ccc32)cc1	?	?	-	-	8.91µM	.
Cc1ccc2c(=O)cc(C(=O)Nc3c(C(=O)c4ccccc4)oc4ccccc34)oc2c1	-	-	-	-	-	.
CN(CCCN(Cc1ccc(Cl)cc1)c1ccc(Br)cn1)C(=S)NCCCc1cnc[nH]1	56µM	.	.	?	.	.
CCOC(=O)c1scc(-c2ccccc2)c1S(=O)(=O)N1CCN(c2ccc(Cl)cc2)CC1	-	-	-	-	13µM	.
COc1ccc(C(=O)O)cc1NS(=O)(=O)c1cccc2nsnc12	-	-	-	-	4µM	-
CC(CNC(=O)CCc1cn(Cc2ccccc2Cl)c2ccccc12)c1ccccc1 (stereo unspecified)	-	?	-	-	?	.
CCOc1cccc(=O)c2c(C)n(C)c(C)c12	?	56µM	-	-	-	?
COc1ccccc1N1CCN(C(=O)c2ccc(Nc3nc4ccccc4n4nnnc34)cc2)CC1	-	-	-	-	-	.
Cc1cc(S(=O)(=O)N2CCC(N3CCCCC3)CC2)ccc1-n1cnnn1	-	?	-	-	50.1µM	-
SMILES	JMJD2A Tudor inh	BAZ2B inh	GLS inh	HP1b chromo inh	G9a block	L3MBTL1 block
COc1ccc2[nH]c3ccccc3c2c1	-	-	-	-	-	-
C=CCOC(=O)C1=C[C@H](c2ccc(C(F)(F)F)cc2)C[C@H](OCCCCO)O1	-	.	-	-	.	.
Cc1ccc2c(c1)-c1c(c(C(=O)NCCc3ccccc3)nn1C)CS2	-	-	-	-	-	.
CCOC(=O)c1c(NC(=O)c2cc(-c3ccc(OC)c(OC)c3)on2)sc2c1CCCC2	-	-	-	-	4µM	.
CCCCS(=O)(=O)c1oc(-c2ccc(F)cc2)nc1S(=O)(=O)c1ccccc1	-	-	-	-	?	.
O=c1cc(CSc2ccccc2)[nH]c(=S)[nH]1	89µM	-	?	-	?	-
N#Cc1nc(Cc2cccc3ccccc23)oc1N1CCC(C(N)=O)CC1	-	-	-	-	-	-
Cc1nc(N=Nc2cc(S(=O)(=O)O)c3cc([N+](=O)[O-])cc(S(=O)(=O)O)c3c2)c(COP(=O)(O)O)c(C=O)c1O	.	.	.	.	3.5µM	.
Oc1ccc(-c2nc3ccccc3nc2-c2ccccc2)cc1	-	-	-	-	-	-
CC1NC(C(=O)O)Cc2c1[nH]c1ccccc21 (stereo unspecified)	.	.	.	.	-	.
Cc1ccc(C(C)C)cc1NC(=O)Nc1ccc([N+](=O)[O-])cc1	?	-	-	-	-[12.7 µM]	.
O=C(CN1C(=O)/C(=C2\SC(=S)N(C3CCS(=O)(=O)C3)C2=O)c2ccccc21)Nc1ccccc1 (stereo unspecified)	-	-	-	-	25.1µM	-
NNc1ncnc2scc(-c3ccc(Cl)cc3)c12	-	70.8µM	-	-	-	-
Cc1cccc(Nc2nc(-c3ccccc3)c3cc(C)ccc3n2)c1	-	-	-	-	-	.
S=C(NCc1cccnc1)Nc1cccc2ccccc12	-	-	-	-	-	-
CC(/C=C/c1ccccc1)=N\NC(=S)NC(C)C	45µM	?	-	?	50µM	-
COc1ccc(C)cc1NC(=O)c1c2c(nc3ccccc13)C(=O)N(C1CCCCC1)C2	-	?	-	-	-	.
O=C(NNc1ccccc1)/C(=C\c1cccnc1)NC(=O)c1ccccc1	-	-	-	-	4µM	-
Cc1cccc(C)c1NCc1n[nH]c(=S)n1-c1ccccc1	39.8µM	-	-	-	11.2µM	?
O=C(CCCN1C(=O)C(c2ccccc2)Oc2cccnc21)Nc1ccc(Br)cc1F (stereo unspecified)	-	-	-	-	-	.
O=C1c2cccc3cccc(c23)C(=O)N1CC1CCN(CC(O)COc2ccc3ccccc3c2)CC1 (stereo unspecified)	13µM	?	-	?	10µM	-
CN1C(=O)/C(=C/c2ccc(-c3ccccc3[N+](=O)[O-])o2)SC1=Nc1ccc(Cl)c(C(=O)O)c1	?	45µM	?	-	3.2µM	-
CCNc1ncc2nc(CCc3ccccc3)c(=O)n(C[C@H]3CCCO3)c2n1	.	.	.	.	-[0.501 µM]	.
O=C(Nc1ccc2c(c1)N(C1CCCC1)C(=O)c1ccccc1S2)c1cccc(F)c1	-	-	-	-	-	.
COc1ccc(N(CC(=O)NCc2ccccc2Cl)S(=O)(=O)c2c(C)[nH]c(=O)[nH]c2=O)cc1	-	-	-	-	-	.
CN(C)S(=O)(=O)c1ccc(NC(=O)Cc2ccc(S(=O)(=O)N3CCOCC3)s2)cc1	-	?	-	-	56µM	?
CN(C)c1ccc(N=Cc2nc(-c3ccccc3)oc2O)cc1	-	-	-	-	-[0.0925 µM]	-
COc1cc(-c2nc(Cn3nnc(C(=O)Nc4cccc(Cl)c4)c3C)c(C)o2)cc(OC)c1OC	-	-	-	-	-	.
Cc1ccc(NC(=O)CNC(=O)OCc2ccccc2)cc1C	56µM	-	-	-	-	-
